This is a sample that favours compounds with a hit; in the whole collection about 11% have one here.
PLK1 PBD block – qHTS for Inhibitors of PLK1-PDB (polo-like kinase 1 - polo-box domain): Primary Screen; Serine/threonine-protein kinase PLK1 (Homo sapiens), P53350; Plk1 PBD binding of FITC phosphopeptide, fluorescence polarization; Potency, µM, actives largely listed as inhibitors; hit rate 2.8% among 360,000; note: series mostly up to about 57 µM; nearly all actives have a fitted effect of over 65% in size
BAZ2B block – qHTS Assay for Inhibitors of BAZ2B | hit rate 4.4% among 360,000 | AlphaScreen BAZ2B-H3K14Ac peptide displacement | Potency, µM (highest dose often 114 µM), hits mostly inhibitors; note: nearly all actives have a fitted effect of over 60% in size
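Multi-concentration screen (max 110 uM) measuring displacement of acetylated histone H3 peptide from BAZ2B by AlphaScreen, using 50 nM protein, 50 nM peptide and 10 ug/mL streptavidin donor plus Ni-chelate acceptor beads.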
G9a block – qHTS Assay for Inhibitors of Histone Lysine Methyltransferase G9a. Histone-lysine N-methyltransferase EHMT2 (Homo sapiens), Q96KQ7. G9a H3K9 monomethylation, AlphaScreen, 2 h. Potency, µM (doses to about 102 µM), usual class: inhibitors. hit rate 8.8% among 350,000. AID 504332, 2011; note: nearly all actives have a fitted effect of over 75% in size
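Methyltransferase reactions run at room temperature for 2 h (20 nM enzyme, 500 nM biotin-H3K9 peptide, 20 uM SAM) after a 15 min compound preincubation; product detected by AlphaScreen beads and anti-H3K9me1 antibody.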
HP1b binding inh – HTS for Inhibitors of HP1-beta Chromodomain Interactions with Methylated Histone Tails | Chromobox protein homolog 1 (Homo sapiens), P83916 | AlphaScreen HP1-beta / biotin-H3K9me3 peptide binding | Potency, µM (doses to about 114 µM), actives largely listed as inhibitors | hit rate 0.56% among 390,000 | AID 540317, 2011; note: nearly all actives have a fitted effect of over 70% in size
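Compound inhibition of the preformed complex between 50 nM HP1-beta and 50 nM biotinylated H3K9me3 peptide was read by AlphaScreen. Buffer was PBS pH 7.4 with 0.01% Tween-20. Incubations ran 30 min at room temperature, with 10 ug/mL donor/acceptor beads.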
VDR inh – Inhibitors of the vitamin D receptor (VDR): qHTS. hit rate 0.93% among 400,000. Vitamin D3 receptor (Homo sapiens), P11473. VDR-SRC2-3 peptide fluorescence polarization, 2 h. Potency, µM, usual class: inhibitors. AID 504847, 2011
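Two reagent solutions held at 4 deg C in the dark were dispensed, compounds pinned at 23 nl, and the mixture incubated 2 h at room temperature. Read-out: fluorescence polarization of VDR–SRC2-3 peptide binding.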
JMJD2A Tudor – qHTS Assay for Inhibitors of JMJD2A-Tudor Domain; Potency, µM (highest dose often 114 µM), actives largely listed as inhibitors; hit rate 4.4% among 390,000; AID 504339, 2011; Lysine-specific demethylase 4A (Homo sapiens), O75164; AlphaScreen JMJD2A-Tudor / H3K4me3 peptide binding; note: nearly all actives have a fitted effect of over 50% in size
A number is an active result; . = inactive; ? = inconclusive; / = no result given; [ ] = another dose, or the depositor's remark. Calls come from the whole dose curve; as a rule, active = well fitted curve in the direction sought with a large enough effect; inconclusive = small, poorly fitted or top-dose-only effect, or another doubt; inactive = no such curve, though single readings can be large; an effect the other way counts as inactive or inconclusive.

SMILES	PLK1 PBD block	BAZ2B block	G9a block	HP1b binding inh	VDR inh	JMJD2A Tudor
O=C(CSc1ncccn1)Nc1ncc(C(F)(F)F)cc1Cl	.	.	20µM	.	.	.
Cc1cc(OCC(=O)NCCO)cc(C)c1Cl	.	.	.	.	.	89µM
COC(=O)C(C)Sc1nnc(-c2ccncc2)o1 (stereo not drawn)	.	.	.[12.7 µM]	.	.	.
CCn1c(O)c(C=Nc2ccccc2)oc1=S	27µM	.	28µM	.	.	.
Cc1ccc(CNC(=O)c2c(-c3ccccc3F)noc2C)o1	/	.	.	.	.	.
CC(C)n1nnnc1SCC(=O)c1ccc2c(c1)OCCO2	29.9µM	.	.	.	.	.[11.4 µM]
CC(=O)/C(=N\Nc1ccccc1)Sc1nncn1C	.	?	3.98µM	.	.	20µM
Cc1nn(-c2ccccc2)c(Cl)c1C1C(C#N)=C(N)OC2=C1C(=O)CCC2 (stereo not drawn)	.	.	.	.	.	.
Cn1nnnc1Sc1ncnc2scc(-c3ccc(-c4ccccc4)cc3)c12	/	/	/	.	.	.
Fc1cc(F)c(F)c(SCCc2ccncc2)c1F	?	.	?	?	50.1µM	28.2µM
CN1CCN(CC(O)c2ccccc2)CC1 (stereo not drawn)	/	.	.	/	/	/
COc1ccc(C(=O)/C(=C/c2cccs2)c2nc3ccccc3o2)cc1	26.7µM	.	?	?	31.6µM	44.7µM
CCOc1cccc(C(c2c(C)n(C)n(-c3ccccc3)c2=O)c2c(C)n(C)n(-c3ccccc3)c2=O)c1OC	.	.	.	.	.	.
COc1cc([N+](=O)[O-])cc(/C=N/NC(=O)c2cccnc2)c1O	.	17.8µM	/	.	.	22.4µM
CC(C)=CCCC1(C)C=Cc2c(c(C)cc3c2[nH]c2cc(O)ccc23)O1 (stereo not drawn)	.	44.7µM	?	.	.	44.7µM
CCCNC(=O)C1(C)CCCN(Cc2ccc3ccccc3c2)C1 (stereo not drawn)	.	/	/	/	/	/
Cc1cc(C(=O)NCc2ccccc2)c2c(C)nn(-c3cccc(Cl)c3C)c2n1	/	.	.	.	.	.
CCOC(=O)N1CCN(S(=O)(=O)c2c[nH]c(C(=O)OC)c2)CC1	.	.	.	.	.	.
CCOc1cc2[nH]c(=O)n(CCCC(=O)N(C)Cc3ccccc3)c(=O)c2cc1OCC	.	.	.	.	.	.
COc1ccc(-c2csc(/C(C#N)=C\c3ccc(O)c([N+](=O)[O-])c3)n2)cc1OC	27µM	11µM	/	?	.	13µM
CCCC(C)c1nnc(NC(=O)CCS(=O)(=O)Cc2ccccc2)s1 (stereo not drawn)	13µM	.	25µM	.	?	.
COc1ccc(/C=C2/C(=O)N=C(N)N2C)cc1OC	.	.	.	.	.	.
N[C@@H](Cc1ccc(O)cc1)C(=O)Nc1ccc2ccccc2c1	.	.	.[12.7 µM]	.	.	.
CC(=O)Nc1nonc1-c1nnc(SCC(=O)Nc2c(C)cccc2C)n1-c1ccccc1	/	.	.	.	.	.
COc1ccc2cc(CO)c(Cl)nc2c1	6.7µM	/	.	.	.	.
CC(=O)n1nc(-c2ccco2)nc1SCc1ccccc1	?	.	45µM	.	?	.
O=C(NCc1ccco1)c1ccc(Cn2c(=O)c3sccc3n(Cc3cccc(F)c3)c2=O)cc1	.	.	.	.	.	.

Screens as filed in PubChem.
